High-throughput results from PubChem BioAssay.
CHX counter: Cycloheximide Counterscreen for Small Molecule Inhibitors of Shiga Toxin; 300,000 compounds, 12% hits; cell reporter, cycloheximide protein synthesis inhibition counterscreen; max response, %; AID 2314, 2010; in the data active = max response mostly above about 13%, no sharp cut-off; inactive = mostly below about 14%; also: read at 38.3 µM for the half of the compounds with a filed dose
Pf growth 96h: Primary qHTS for delayed death inhibitors of the malarial parasite plastid, 96 hour incubation; P. falciparum luciferase reporter growth, 96 h; Potency, µM (doses to about 28.7 µM), hits mostly inhibitors; 320,000 compounds, 6.9% hits; AID 504834, 2011
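Readout is luminescence from an integrated firefly luciferase in P. falciparum. Red cells, 2% hematocrit and 0.05% parasitemia final, were cultured with compound through two parasite generations (96 hours) at 37 C, 5% CO2.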
Shiga toxin inh: A qHTS for Small Molecule Inhibitors of Shiga Toxin; 290,000 compounds, 9.2% hits; AID 2315, 2010; Vero cells, Shiga toxin protein synthesis inhibition reporter; inhibition, % at 38.7 µM; in the data active = inhibition mostly above about 28%, no sharp cut-off; inactive = mostly below about 43%
LmPK inhibitor: qHTS Assay for Inhibitors of Leishmania Mexicana Pyruvate Kinase (LmPK); Q27686; purified LmPK, Kinase-Glo ATP luminescence, 1 h; Potency, µM (highest dose often 57.5 µM), usual class: inhibitors; 290,000 compounds, 0.37% hits
Target sequence (Q27686 whole entry, looked up): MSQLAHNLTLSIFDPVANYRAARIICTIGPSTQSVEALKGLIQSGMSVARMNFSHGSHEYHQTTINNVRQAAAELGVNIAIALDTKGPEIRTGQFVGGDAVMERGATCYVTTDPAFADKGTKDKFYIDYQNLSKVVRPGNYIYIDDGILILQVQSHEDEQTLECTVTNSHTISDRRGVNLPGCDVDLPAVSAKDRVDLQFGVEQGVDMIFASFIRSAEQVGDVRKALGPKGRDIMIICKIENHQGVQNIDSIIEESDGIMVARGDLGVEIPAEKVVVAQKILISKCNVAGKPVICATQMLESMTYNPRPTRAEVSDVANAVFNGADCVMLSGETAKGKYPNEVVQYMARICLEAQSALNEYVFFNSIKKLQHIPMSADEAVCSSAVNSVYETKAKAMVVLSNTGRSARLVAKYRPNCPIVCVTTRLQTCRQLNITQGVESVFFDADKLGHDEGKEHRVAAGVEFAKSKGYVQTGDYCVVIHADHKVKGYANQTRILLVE
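ATP generated from ADP (0.1 mM) and PEP (0.5 mM) by 0.1 nM LmPK over 1 h at room temperature (pH 7.2 imidazole buffer) was detected by coupled luciferase luminescence. Values were normalized to uninhibited and no-enzyme wells.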
Pf growth 48h: Primary qHTS for delayed death inhibitors of the malarial parasite plastid, 48 hour incubation | P. falciparum luciferase growth in erythrocytes, 48 h | AID 504832, 2011 | 310,000 compounds, 5.9% hits | Potency, µM (doses to about 28.7 µM), hits mostly inhibitors
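Firefly luciferase activity from engineered P. falciparum reports growth; inhibitors lower the luminescent signal. Cultures contained 2% hematocrit erythrocytes at 0.1% final parasitemia.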
Large screens that a line does not name were inactive. A selection: hits, their analogues and other compounds. The true share with any hit is near 22%. Unless noted, calls follow the shape of the dose curve; as a rule, active = well fitted inhibition curve with a large enough effect; inconclusive = small, poorly fitted or top-dose-only effect, or another doubt; inactive = no such curve, though single readings can be large or run the other way.

O=C(CN1CCCCC1)N/N=C/c1ccc(Cl)cc1Cl	none
Cc1cc(C(=O)N/N=C/c2cccc([N+](=O)[O-])c2O)n[nH]1	CHX counter 18.3
COC(=O)c1sc(NC(=S)NC(=O)c2cccc(C)c2)nc1C	none
Cc1ccc(C(=O)CCNc2ccccc2)o1	CHX counter 27, Shiga toxin inh 76 (no result: Pf growth 96h)
N#CCC(=O)Nc1ccc(C(=O)OCC(=O)NCc2ccc3c(c2)OCO3)cc1	Pf growth 96h inconclusive, Pf growth 48h 8.3µM (no result: CHX counter, Shiga toxin inh, LmPK inhibitor)
CCOc1ccc(-c2noc(CCC(=O)NCCc3ccccc3)n2)cc1OC	Pf growth 96h inconclusive
CCCCOc1ccc(CC(=O)NO)cc1	Pf growth 96h 0.23µM, Pf growth 48h 0.41µM
COc1ccc(C(=O)Nc2ccccc2)cc1NC(=O)c1ccc([N+](=O)[O-])cc1	Pf growth 96h inconclusive
CCc1c(C)nc(SCC(=O)Nc2ccc3c(c2)OCCO3)[nH]c1=O	none
COc1ccc(-c2noc(CNC(=O)c3ccoc3C)n2)cc1	none
Nc1c(C(=O)CSc2nc3ccccc3o2)c(=O)[nH]c(=O)n1C1CC1	none (no result: CHX counter, Shiga toxin inh, LmPK inhibitor)
O=C(Nc1ccc(Cl)cc1)c1ccc(-n2cccn2)c([N+](=O)[O-])c1	CHX counter 24, Pf growth 96h inconclusive, Pf growth 48h inconclusive
Cc1ccc(S(=O)(=O)NC23CC4CC(CC(C4)C2)C3)cc1	Pf growth 96h inconclusive, Pf growth 48h 15µM (no result: CHX counter, Shiga toxin inh, LmPK inhibitor)
C=CCN1C(=O)c2ccc(C(=O)N(CC)CC(=O)Nc3c(F)cccc3F)cc2C1=O	Pf growth 48h inconclusive (no result: CHX counter, Shiga toxin inh, LmPK inhibitor)
Cc1ccc(NC(=O)C2C3CC4OC(=O)C2C4C3)cc1Cl (configuration not stated)	none
Cc1nnc(Cn2cnc3c2c(=O)n(C)c(=O)n3C)o1	none
Cc1ccc(CNC(=O)/C=C/c2cccs2)cc1	CHX counter 27, Shiga toxin inh 78
Cc1ccc(C(=O)/C=C/c2ccccc2)o1	CHX counter 40, Pf growth 96h inconclusive (no result: Pf growth 48h)
CCOc1ccc(CN(CCO)CCO)cc1C(=O)OC	Pf growth 96h 2.1µM
CCCCCCN1C=CC(=C2C(=O)c3ccccc3C2=O)C=C1	CHX counter 37, Shiga toxin inh 46, LmPK inhibitor inconclusive
NC(=O)CN1C(=O)NC2(CCCc3sccc32)C1=O (configuration not stated)	none
CCOC(=O)N1CCC(NC(=O)c2oc3c(c2C)-c2[nH]ncc2CC3)CC1	Pf growth 96h 8.3µM (no result: Pf growth 48h)
Cc1cc(NC(=S)NC(=O)C2CC2)ccc1Br	CHX counter 51.4, Shiga toxin inh 127.8
COc1ccc(Cl)cc1NC(=O)CN(C)C(=O)c1cc(=O)c2ccccc2o1	Pf growth 96h inconclusive, Pf growth 48h 12µM (no result: CHX counter, Shiga toxin inh, LmPK inhibitor)
O=C(O)c1c(C(=O)O)c(-c2ccc(F)cc2)n2c1CCC2	none
CC(=O)N1N=C2c3ccccc3CCC2C1c1ccc(F)cc1 (configuration not stated)	Pf growth 96h inconclusive
COc1ccc(C(=O)Nc2nc3ccc(OC)cc3s2)cc1	CHX counter 39.4, Shiga toxin inh 68.3
CCOc1ccc2c(c1)nc(SCC(=O)c1cccs1)n2C	CHX counter 50.5, Pf growth 96h inconclusive, Shiga toxin inh 81.3
Cc1ccc(C(CC(=O)NCCCN(C)C)c2ccc(OC(C)C)cc2)cc1 (configuration not stated)	Pf growth 48h inconclusive
Cc1ccc(O)c(-c2cc(-c3ccccc3C)[nH]n2)c1	Shiga toxin inh 33, Pf growth 48h inconclusive
Cc1occc1C(=O)NNC(=O)CN1C(=O)NC2(CCCCC2)C1=O	none (no result: CHX counter, Shiga toxin inh, LmPK inhibitor)
COc1cc(-c2nnc(-c3ccco3)o2)ccc1OCc1ccccc1	CHX counter 39, Shiga toxin inh 59, Pf growth 48h inconclusive
CN(C)CCNc1cnn(-c2ccccc2)c(=O)c1Cl	CHX counter 17.0
COc1ccccc1/C=N/NC(=O)CC(=O)NCc1cccnc1	none
COc1ccccc1CCNC(=O)C1(C)CC1(Cl)Cl (configuration not stated)	CHX counter 15
Cc1cc(C)n(CC(=O)N2c3ccccc3Sc3ccccc32)n1	Pf growth 48h inconclusive
CCCCNC(=O)Cn1nc(Cc2ccncc2)c2ccccc2c1=O	Pf growth 96h 9.28µM
C/C(=N\NC(=O)CSc1nc2ccccc2o1)c1ccc(O)cc1	CHX counter 44.7, Shiga toxin inh 113.8
CCOC(=O)c1c(C)nc2sc(C(=O)Nc3ccc(OC)cc3)c(N)c2c1-c1ccc(OC)cc1	Pf growth 96h 2.33µM (no result: Pf growth 48h)
Cc1ccc(C)c(N2CCN(C(=O)CN(C)S(=O)(=O)c3ccc4c(c3)CCC(=O)N4)CC2)c1	Pf growth 96h 2.3µM (no result: Pf growth 48h)
CCOCCCNC(=S)Nc1ccc(Br)cc1Cl	CHX counter 12, Pf growth 48h inconclusive
O=C(CSc1nccn1Cc1ccccc1)NC1CCCC1	CHX counter 25
CCOC(=O)c1sc(NC(=O)c2cc(-c3ccccc3)nc3ccccc23)c(C#N)c1C	none
Cc1ccc(C(=O)Nc2ccccc2C(=O)NC(CC(=O)O)C(=O)O)cc1 (configuration not stated)	Pf growth 96h inconclusive
Cc1c(NC(=O)c2cnc(Cl)c(Cl)c2)c(=O)n(-c2ccccc2)n1C	none
O=C(Nc1cc(-c2nc3ncccc3o2)ccc1Cl)c1ccc([N+](=O)[O-])o1	Pf growth 48h inconclusive
COC(=O)CNC(=O)COC(=O)c1ccc(Cl)nc1	none
COc1ccccc1N1CC(C(=O)Nc2nnc(SCC(=O)N3CCOCC3)s2)CC1=O (configuration not stated)	Pf growth 96h inconclusive
CCOC(=O)C1CCN(S(=O)(=O)c2ccc(Cl)cc2)CC1	none
COc1ccccc1NC(=O)c1ccc(COc2ccccc2Br)o1	Pf growth 96h inconclusive
CN(C)C(=O)CN1C(=O)NC2(CCc3ccccc32)C1=O (configuration not stated)	none
Cc1cccn2c(=O)c(/C=C(\C#N)S(=O)(=O)c3ccccc3)c(N3CCN(Cc4ccccc4)CC3)nc12	Pf growth 96h 15µM, Pf growth 48h inconclusive
O=C(O)CCSc1nc(C(F)(F)F)cc(=O)n1-c1ccccc1	none
COc1ccc(CN2CCC(CO)(Cc3cccc(C(F)(F)F)c3)CC2)cc1Cn1cccn1	Pf growth 48h inconclusive
Cc1cc(C(=O)CN2C(=O)NC3(CCCCC3)C2=O)c(C)n1Cc1ccco1	CHX counter 40.8, Shiga toxin inh 88.7
O=C(NCc1ccccn1)Nc1cccc(NC(=O)NCc2ccccn2)c1	Pf growth 96h inconclusive
O=C(Nc1cccc(Cl)c1)OCc1cnc(Cl)s1	CHX counter 14 (no result: Pf growth 96h)
COc1cc(CN2CCC(CO)(Cc3cccc(C(F)(F)F)c3)CC2)ccc1F	Pf growth 96h 4.1µM, Pf growth 48h 6.6µM
CC1Sc2ccc(S(=O)(=O)N3CCC(C(=O)NCCc4ccccc4)CC3)cc2NC1=O (configuration not stated)	CHX counter 15, Pf growth 96h inconclusive, Pf growth 48h 12µM
Cc1cc2c(c(=O)n1-c1ccccc1)C1O[C@](c3ccsc3)(Cc3cc(C#N)ccc31)O2	Pf growth 48h inconclusive
CN1CCN(NC(=O)CN2C(=O)S/C(=C\c3c(Cl)cccc3Cl)C2=O)CC1	Pf growth 96h inconclusive
Cc1ccc(N2C(=O)c3ccccc3C2=O)cc1	CHX counter 40.8, Shiga toxin inh 91.2
Cc1cc(Cl)ccc1OCCCC(=O)OCC(N)=O	none
